Compounds with a hit are over-represented: about 1.8% of the library has one in this group of screens.
ABCB6 inh MLPCN = inhibitors of human ABC transporter ABCB6; fluorescence ratio to DMSO, % at 10 µM; Q9NP58; K562-ABCB6 porphyrin accumulation, flow cytometry, 1 h; hits give low values; hit rate 0.19% among 360,000;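 active means fluorescence ratio to DMSO below 75%, the collection mean minus 3 SD; inconclusive means too few cells collected in the well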;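 further: signal is porphyrin accumulated inside mitochondria; lower ratio means ABCB6 inhibition with less porphyrin fluorescence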
Target sequence (Q9NP58 whole entry, looked up): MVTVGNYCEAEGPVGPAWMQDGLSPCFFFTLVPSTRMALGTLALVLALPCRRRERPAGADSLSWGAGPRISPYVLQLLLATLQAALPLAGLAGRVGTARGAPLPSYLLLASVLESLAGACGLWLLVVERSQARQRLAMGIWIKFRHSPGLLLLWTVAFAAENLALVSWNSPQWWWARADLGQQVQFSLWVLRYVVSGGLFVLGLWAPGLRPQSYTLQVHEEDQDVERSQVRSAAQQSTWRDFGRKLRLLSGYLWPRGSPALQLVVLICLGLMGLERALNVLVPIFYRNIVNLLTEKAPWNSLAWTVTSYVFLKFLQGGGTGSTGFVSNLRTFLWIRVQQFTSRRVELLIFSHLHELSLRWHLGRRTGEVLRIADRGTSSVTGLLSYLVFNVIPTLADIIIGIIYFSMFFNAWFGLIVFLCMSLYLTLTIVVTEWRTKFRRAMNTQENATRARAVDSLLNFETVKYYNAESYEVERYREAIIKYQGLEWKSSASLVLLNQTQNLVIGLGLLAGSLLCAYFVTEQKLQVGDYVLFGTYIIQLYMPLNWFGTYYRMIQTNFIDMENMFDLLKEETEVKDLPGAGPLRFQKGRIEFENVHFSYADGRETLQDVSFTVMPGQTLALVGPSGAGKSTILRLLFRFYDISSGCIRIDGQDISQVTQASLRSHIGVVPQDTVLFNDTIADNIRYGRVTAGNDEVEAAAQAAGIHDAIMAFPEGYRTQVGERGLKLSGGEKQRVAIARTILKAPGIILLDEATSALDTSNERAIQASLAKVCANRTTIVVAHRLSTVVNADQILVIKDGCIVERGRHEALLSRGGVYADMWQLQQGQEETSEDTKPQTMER
Myeloid diff MLP = compounds promoting myeloid differentiation | AID 624256 | ER-HoxA9 myeloid progenitors, lysozyme-GFP differentiation, flow cytometry | calls only at 10 µM | hit rate 1% among 360,000;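 active means normalized GFP-positive differentiation at or above the plate's own cutoff, the solvent-only control mean plus 3 SD; inconclusive means no clear call, values can overlap the other calls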;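 further: cells exposed to compound for four days before flow analysis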
Granule exo inh = blocks lytic granule exocytosis; TALL-104 LAMP-1 surface exposure, flow cytometry; cells stimulated with thapsigargin and PMA; inhibition, % at 10 µM; hit rate 0.66% among 360,000;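 active means inhibition above about 55%, limit read from the data; inconclusive means no clear call, values can overlap the other calls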
Myeloid diff = myeloid differentiation induction; shares compounds with Myeloid diff MLP; ER-HoxA9 myeloid progenitors, GFP/Mac1 double-positive flow; calls only; hit rate 2% among 2,300; AID 651706;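 active means share of green or green-and-red cells above 9 and 9% in run 1 or 4 and 3% in run 2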
GFP autofluor = compound fluorescence in myeloid differentiation counter-screen; shares compounds with Myeloid diff MLP; fluorescence response, % (test concentration not listed); ER-HoxA9 myeloid progenitors, no estrogen, GFP autofluorescence flow cytometry; vehicle wells 0%, positive control 100%; hit rate 7.4% among 2,300;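 active means over 5% cells positive for green fluorescent reporter, or over 2% positive for both it and APC stain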
Exocytosis CP01 = blocks lytic granule exocytosis. shares compounds with Granule exo inh. TALL-104 cells, LAMP-1 externalization, flow cytometry; stimulated with PMA plus thapsigargin. inhibition, % at 10 µM. hit rate 11% among 1,500. AID 651954; in the data active means inhibition above about 60%
Numbers stand for hits; – = inactive; ? = inconclusive; · = not tested or not shown; + = active, no number.

SMILES	ABCB6 inh MLPCN	Myeloid diff MLP	Granule exo inh	Myeloid diff	GFP autofluor	others
Cc1ccc(C(=O)/C=C/c2ccc(-c3ccccc3[N+](=O)[O-])o2)cc1	–	·	–	–	–
COCCCNC(=O)c1ccc(Cn2c(=O)c3ccccc3n(Cc3ccccc3C#N)c2=O)cc1	–	+	–	–	–
COc1cc(C(=O)N=c2sc3c(C)ccc(OC)c3n2C)cc(OC)c1OC	–	–	–	·	·
Cc1cccc(C)c1NC(=O)Nc1cccs1	–	–	–	–	–
C#CCOCCOCCOCCNc1nc(N2CCOCC2)nc(N2CCN(C(=O)[C@H]([C@@H](C)CC)n3cc(CCCCN)nn3)CC2)n1	–	+	–	–	–
CN(C)N=Nc1ccc(-c2cn(Cc3ccccc3)cn2)cc1	–	–	–	–	–
O=C(O)c1ccc2c(c1)S(=O)(=O)c1cc(N3CCN(c4ncccn4)CC3)ccc1C2=O	–	–	–	·	·
Cc1cncn1CCc1nc2c3ccccc3nc(SCC(=O)Nc3cccc(Cl)c3)n2n1	–	–	68	·	·	Exocytosis CP01=81
C/C(=N\NC(=O)C1CCCN(S(=O)(=O)c2ccccc2)C1)c1ccncc1 (stereo unspecified)	–	–	–	·	·
FC(F)(F)c1ccc(-n2ccnc2)nc1	–	+	–	–	–
CNC[C@H](CC1CCCCC1)NC[C@H](CO)NCC1(c2ccccc2)CC1	–	–	–	·	·
CN(C)CCNc1nc2sc3c(c2c(=O)n1Cc1ccccc1)CCCCC3	–	–	57.4	·	·	Exocytosis CP01=–
CCCCn1c(-c2cccs2)nc2nc3ccccc3nc21	–	–	–	·	·
NC(=O)CCC(NS(=O)(=O)c1ccc(Cl)cc1)C(=O)NCC1CCCCC1 (stereo unspecified)	–	–	–	–	–
O=C1/C(=C\c2cc([N+](=O)[O-])ccc2O)SC(=S)N1Cc1ccc(Cl)cc1	–	–	–	–	74
COc1ccc2c(COC(=O)[C@H](C)NS(=O)(=O)c3ccccc3F)cc(=O)oc2c1	–	–	–	·	·
Nc1ncnc2c1ncn2[C@@H]1O[C@H](CCC(=O)NCc2ccccc2)[C@@H](O)[C@H]1O	–	–	–	·	·
Cc1c(Cc2ccccc2)c(=O)oc2c(C)c(OCc3nn[nH]n3)ccc12	–	–	–	·	·
COc1cc(CNCc2ccccc2)cc(Cl)c1OC	–	–	–	·	·
Cc1cnc(C(=O)OCC(=O)NC23CC4CC(CC(C4)C2)C3)cn1	–	–	–	·	·
COC(=O)[C@H](Cc1ccccc1)NC(=O)Cn1ccc(NC(=O)OCc2ccccc2)nc1=O	–	–	–	·	·
CC(C)c1cc(C(=O)Nc2cc(Br)ccc2O)no1	–	–	–	·	·
COc1cccc(Nc2nc(C(C)N)cs2)n1 (stereo unspecified)	–	–	–	·	·
COC(=O)c1cn(NC(=O)c2ccc([N+](=O)[O-])cc2Cl)c(=O)c2ccccc12	–	+	–	–	–
CC(OC(=O)c1ccc(Cl)nc1)C(=O)NC1CCCC1 (stereo unspecified)	–	–	–	·	·
SMILES	ABCB6 inh MLPCN	Myeloid diff MLP	Granule exo inh	Myeloid diff	GFP autofluor	others
CC1=Nc2cc(C(=O)O)ccc2Sc2ccc(Br)cc21	–	–	–	·	·
CSCCC(NC(=O)c1ccccc1)C(=O)N1CCN(C(c2ccccc2)c2ccccc2)CC1 (stereo unspecified)	–	–	–	·	·
CCOc1ccc(N2C(=O)CS/C2=N/NC(=O)COc2ccc3ccccc3c2)cc1	–	–	–	–	–
COc1ccc(CN(C)C[C@H]2OCCCC[C@@H](C)Oc3ccc(NS(C)(=O)=O)cc3C(=O)N([C@H](C)CO)C[C@@H]2C)cc1	–	–	–	·	·
CS(=O)(=O)N1CCN(C(=O)c2ccc(Cl)s2)CC1	–	–	–	·	·
Cn1c(=O)c2c(SCC(=O)c3ccccc3)nc(C3CC3)nc2n(C)c1=O	–	–	–	–	–
COc1ccc(Cc2n[nH]c(=O)c3ccccc23)cc1OC	–	–	–	–	–
Nc1nsc2ccccc12	–	–	–	·	·
C[C@@H]1C[C@H]2[C@@H]3C[C@H](F)C4=CC(=O)C=C[C@]4(C)[C@@]3(Cl)[C@@H](O)C[C@]2(C)[C@H]1C(=O)COC(=O)C(C)(C)C	–	?	–	·	·
CCCCNC(=O)c1onc(CSc2ccc(Cl)cc2)c1C(=O)O	–	–	–	·	·
CC(C)Sc1nnc(-c2c[nH]c3ccccc23)n1C	–	–	–	·	·
O=C(Nc1cc(Br)ccc1O)c1cc(-c2cccs2)on1	–	+	–	–	–
COCCCNc1nc2ccccc2[nH]c1=O	–	–	–	·	·
O=C(O)c1cc(-c2ccc3ccccc3n2)nc2ccccc12	–	–	–	·	·
N#Cc1c(NC(=O)c2ccc(Br)o2)n(-c2ccccc2)c2nc3ccccc3nc12	–	+	72.3	–	–	Exocytosis CP01=96.5
COc1ccc2[nH]c3c(c2c1)[C@@H]1CCN2C(=O)CCC[C@H](C3)[C@H]12	–	+	–	–	–
COc1ccccc1CNc1nc(NCc2ccc(C(C)C)cc2)c2sccc2n1	–	–	61.9	–	–	Exocytosis CP01=85.3
O=C(NCCc1ccccc1)c1cccc(NC(=O)C2CCCC2)c1	–	–	–	·	·
OC[C@@H]1CN(Cc2ccc(-c3ccccc3)cc2)C[C@H](n2cnc3c(NCc4ccco4)ncnc32)O1	–	–	–	·	·
Cc1ccc2nc(N(CCCN(C)C)C(=O)c3ccc(S(=O)(=O)N4CCc5ccccc5C4)cc3)sc2c1	–	–	–	·	·
COc1cccc(OCCNC(=O)CSc2ccc(C(F)(F)F)cc2[N+](=O)[O-])c1	–	–	–	·	·
CCOc1ccc(C(=O)NCC(C)NC(=O)c2ccc(OCC)cc2)cc1 (stereo unspecified)	–	–	–	·	·
CCN(CC)CCOC(=O)c1ccc(N/C=C(/C#N)c2nc(-c3ccc(OC)cc3)cs2)cc1	–	–	63.5	–	–	Exocytosis CP01=66.4
CCc1c(N)nc(N)nc1Nc1ccc(C)c(C)c1	–	–	–	–	–
O=Cc1ccccc1OCCCOc1cccc2cccnc12	–	–	–	·	·
SMILES	ABCB6 inh MLPCN	Myeloid diff MLP	Granule exo inh	Myeloid diff	GFP autofluor	others
CCOP(=O)(OCC)C(NC(=O)Nc1ccc(Cl)c(Cl)c1)C(N)=O (stereo unspecified)	–	–	–	–	–
COCCNc1nc(NCc2cccc(OC)c2)c2sc(-c3ccccc3)cc2n1	–	+	76.0	–	–	Exocytosis CP01=99.5
COc1cc(C#Cc2c(-c3cncn3C)n(C)c3ccc(-c4ccc5[nH]ccc5c4)cc23)cc(OC)c1	–	–	–	–	98
CCCCCCN1C[C@H](O)[C@@H](n2cc(C3CC3)nn2)C[C@@H]1c1ccc(C)cc1	–	–	–	·	·
O=C1/C(=C/c2ccccc2)CCc2ccc(Cl)nc21	–	·	–	·	·
CCc1ccc2c(Cl)c(C(=O)N/N=C/c3c[nH]c4ccccc34)sc2c1	–	–	–	·	·
COc1cccc(C(=O)Nc2ncc3c(n2)CC(c2ccc(OC)cc2OC)CC3=O)c1 (stereo unspecified)	–	–	–	–	–
